Screens as filed in PubChem.
Only some compounds are listed: those with a hit (about 4.1% of all), similar ones and a draw of the others.
hcDAF-12 act – H. contortus DAF-12 nuclear receptor activators, primary screen, cell-based, luminescence, HEK293, lit1-tk-luc reporter; 1.4% of 370,000 active; activation, % at 6.8 µM; HEK293 hcDAF-12 lit1-tk-luc reporter; 0% DMSO, 100% Δ7-dafachronic acid; AID 652067, 2013;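 active = activation above the mean of all tested compounds plus 3 SD, cut at about 5.5% in these data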;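 also: 100% = response to 3 µM Δ7-dafachronic acid high control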
DAX1 inh-1 – DAX1 (NR0B1) inhibitors on StAR promoter, primary screen, cell-based, luminescence, SF-1 (NR5A1), full-length DAX-1. AID 652010, 2013. 1.1% of 370,000 active. HEK293T StAR-luciferase reporter, SF-1/DAX-1 repression relief. inhibition, % at 6.8 µM;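 active = inhibition above the mean over all tested compounds plus 3 SD, cut at about 3.6% in these data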;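 also: 0% = DAX-1 cells with DMSO and 100% = cells lacking DAX-1 with DMSO; higher inhibition means more luminescence from relief of DAX-1 repression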
DAX1 inh-2 – DAX1 (NR0B1) inhibitors, primary screen, cell-based, HEK293, Gal4-DAX1, luciferase luminescence | 0.99% of 340,000 active | AID 504766, 2011 | HEK293 Gal4-DAX1 luciferase reporter | inhibition, % at 6.75 µM | Nuclear receptor subfamily 0 group B member 1 (Homo sapiens), P51843;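 active = inhibition above the mean over all tested compounds plus 3 SD, cut at about 4.2% in these data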;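 also: 0% = DAX1-transfected cells with DMSO and 100% = empty-vector control cells with DMSO; inhibition shows as a rise in luminescence from relieved DAX1 repression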
ssDAF12 agonist – S. stercoralis DAF-12 nuclear receptor activators, primary screen, cell-based, luminescence, HEK293, GRIP1 co-expression, lit1-tk-luc; Nuclear hormone receptor DAF-12 (Strongyloides stercoralis); HEK293 ssDAF-12/GRIP1 lit1-tk-luc reporter; % of 3 µM dafachronic acid response; activation, % at 6.8 µM; 1% of 370,000 active;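 active = activation above the mean over all tested compounds plus 3 SD, cut at about 0.9% in these data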;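 also: 0% = DMSO-only wells and 100% = 3 µM delta7-dafachronic acid wells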
hgDAF-12 ag – H. glycines DAF-12 receptor agonists, primary screen, cell-based, luminescence, HEK293, GAL4 fusion, UAS-luciferase; activation, % at 6.8 µM; AID 687014, 2013; 1.8% of 370,000 active; Nuclear hormone receptor DAF-12 (Heterodera glycines), GAL4 fusion; HEK293 GAL4-hgDAF12 UAS-luciferase reporter, agonist luminescence; normalized to butyrate control;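 active = activation above a cutoff set at the mean of all screened compounds plus 3 SD, cut at about 10% in these data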;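 also: 0% = DMSO wells and 100% = sodium butyrate wells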
DAX1 conf – DAX1 (NR0B1) inhibitors relieving SF-1 repression, confirmation, cell-based, luminescence, HEK293T, full-length DAX-1, SF-1 activated StAR promoter; 87% of 2,400 active; inhibition, % at 6.8 µM; HEK293T StAR-promoter luciferase reporter, SF-1/DAX-1 repression; shares compounds with DAX1 inh-1;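 active = inhibition above the average of every tested compound plus 3 SD, cut at about 3.8% in these data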;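 also: 0% = DAX-1 cells with DMSO and 100% = no DAX-1 control cells with DMSO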
Target sequence (P51843 whole entry, looked up): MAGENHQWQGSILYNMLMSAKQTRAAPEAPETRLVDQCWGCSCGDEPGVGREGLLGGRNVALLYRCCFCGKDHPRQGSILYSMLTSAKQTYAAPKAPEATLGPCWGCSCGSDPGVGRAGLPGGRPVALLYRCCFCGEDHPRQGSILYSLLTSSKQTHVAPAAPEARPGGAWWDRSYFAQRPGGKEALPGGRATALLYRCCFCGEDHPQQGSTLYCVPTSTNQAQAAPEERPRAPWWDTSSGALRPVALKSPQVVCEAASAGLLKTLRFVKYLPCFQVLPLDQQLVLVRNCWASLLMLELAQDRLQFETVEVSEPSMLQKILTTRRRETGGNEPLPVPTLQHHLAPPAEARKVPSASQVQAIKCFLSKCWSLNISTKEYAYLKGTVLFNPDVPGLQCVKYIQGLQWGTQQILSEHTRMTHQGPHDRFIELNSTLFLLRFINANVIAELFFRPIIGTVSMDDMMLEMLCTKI
SF1 mutant ctr – StAR reporter signal changes without DAX1, counter-screen for DAX1 inhibitor project, cell-based, luminescence, AF-2 mutant SF-1, transactivation | shares compounds with DAX1 inh-1 | HEK293 StAR-luciferase, SF-1 AF2 mutant | inhibition, % at 6.8 µM | 78% of 2,400 active;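 active = inhibition above the mean of all tested compounds plus 3 SD, cut at about 3% in these data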;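 also: 0% = DAX-1 transfected cells with DMSO and 100% = cells without DAX-1 with DMSO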
The depositor's hits bear a star; . = no result shown.

SMILES | hcDAF-12 act | DAX1 inh-1 | DAX1 inh-2 | ssDAF12 agonist | hgDAF-12 ag | others
c1ccc(SCc2nc(-c3ccncc3)no2)cc1 | 5.6* | 0 | 2 | 0 | 6
O=C(NC(=S)Nc1ccc2[nH]ncc2c1)c1ccccc1 | -1 | 0 | 1 | -1 | 0
Cc1ccc(-c2c(C)sc(=NC(=O)c3ccco3)n2C)cc1 | 2 | 5.2* | 1 | 0 | 9 | DAX1 conf=6.8*;SF1 mutant ctr=3.0*
CCN(CC)S(=O)(=O)c1ccc(C(=O)NCC2(N3CCOCC3)CCCCC2)cc1 | 0 | 4.6* | 0 | -1 | 0 | DAX1 conf=3;SF1 mutant ctr=2
CCN1CCN(c2ccc(S(=O)(=O)N3CCCCC3)cc2NC(=O)/C=C/c2ccc(Cl)cc2)CC1 | -1 | 4.8* | 0 | -1 | 0 | DAX1 conf=1;SF1 mutant ctr=0
OCC(CCc1c[nH]c2ccccc12)c1c[nH]c2ccccc12 (centres undefined) | 4 | -1 | . | 1 | 2
CCc1ccc(/C=C\C(=O)N2CCCC2)cc1 | 1 | 0 | 1 | -2 | 4
Cc1ccc(NC(=O)NCCN2C(=O)C3C4C=CC(C4)C3C2=O)cc1 (centres undefined) | 6.5* | 5.1* | 5.8* | -1 | 10 | DAX1 conf=13*;SF1 mutant ctr=6.1*
O=C(O)c1cccc(NC(=S)NC(=O)c2ccc3ccccc3c2)c1 | -1 | 11* | -3 | -1 | 3 | DAX1 conf=8.0*;SF1 mutant ctr=4.4*
Cc1c(S(=O)(=O)Nc2ccc3c(c2)OCCO3)c(=O)n(C)c(=O)n1C | 1 | 1 | 1 | -1 | -2
COc1ccc(S[C@]2(C(=O)N3CCCC3)CC(=O)N(C(=O)CCc3ccccc3)[C@@H]2c2ccc(OC)cc2)cc1 | -2 | -2 | . | -1 | 1
CCCCOc1ccc(C(=O)n2ccc3ccc(-c4ccc5ccn(Cc6cccc(C(=O)OC)c6)c5c4)cc32)cc1 | 2 | -1 | . | -1 | -2
COC(=O)c1cc2c(c3c4ccccc4n(S(=O)(=O)c4ccc(C)cc4)c13)C(=O)N(Cc1ccccc1)C2 | 0 | -1 | . | -1 | 0
CN(C)S(=O)(=O)c1ccc(C(=O)NCC2(N3CCCCC3)CCCCC2)cc1 | 1 | 6.0* | 1 | -1 | -1 | DAX1 conf=8.5*;SF1 mutant ctr=3.3*
CSCCC(NC(=O)c1cccc([N+](=O)[O-])c1)c1nc2ccccc2[nH]1 (centres undefined) | 0 | -1 | -1 | -1 | 0
Cc1ccc(C2=NNC(C(O)C(O)C(O)C(C)O)S2)cc1 (centres undefined) | 0 | 1 | 1 | -1 | 7
COc1cc(C)ccc1OCc1cc(C(=O)N2CCCCCCC2)no1 | 2 | 4.6* | 1 | 1 | 9 | DAX1 conf=5.4*;SF1 mutant ctr=3.5*
COc1ccccc1CNC(=O)C[C@H]1CC[C@H]2[C@H](COc3ccc(NS(=O)(=O)c4ccc(C)cc4)cc3C(=O)N2C)O1 | -1 | 0 | . | -1 | -1
COc1ccc(Nc2nc(-c3cccs3)cs2)cc1 | 16* | 7.1* | . | 3.8* | 18* | DAX1 conf=19*;SF1 mutant ctr=11*
CCN(CC)C(=S)Nc1ccc([N+](=O)[O-])cc1 | 1 | 0 | 0 | -2 | 2
COCCCNc1ccn2nc(-c3cc(OC)c(OC)c(OC)c3)cc2n1 | 0 | -2 | . | -1 | -1
COc1ccc(-c2csc(N3C(=N)SCC3=O)n2)cc1 | 6.4* | 6.9* | 2 | 0 | 13* | DAX1 conf=16*;SF1 mutant ctr=7.4*
CCC(=O)Nc1ccc(-c2nnc(-c3ccccc3)o2)cc1 | 2 | 4.5* | 2 | 1 | 10* | DAX1 conf=14*;SF1 mutant ctr=4.5*
CCC[C@H]1[C@@H](NC(=O)/C=C/c2ccccc2)CC[C@@]23CCCN2C(=O)CCC[C@@H]13 | -3 | . | . | -2 | 0
Cn1cccc1C(=O)NCC1COc2ccccc2O1 (centres undefined) | 3 | 4.7* | 2 | -1 | 7 | DAX1 conf=5.1*;SF1 mutant ctr=2
SMILES | hcDAF-12 act | DAX1 inh-1 | DAX1 inh-2 | ssDAF12 agonist | hgDAF-12 ag | others
CCCc1cc(C(=O)NC2CCCCC2)no1 | 2 | 2 | 1 | 0 | 13*
COC(=O)[C@]1(CC(C)C)NC=C(C(=O)c2ccccc2)[C@@H]1c1cccs1 | -1 | 0 | . | -1 | 1
CC(=O)c1cccc(NC(=O)c2ccc3c(c2)CCCC3)c1 | 2 | 8.2* | 2 | -1 | 13* | DAX1 conf=8.8*;SF1 mutant ctr=5.4*
COc1cccc(NC(=O)Nc2ccc3c(c2)OCO3)c1 | 3 | 8.4* | 1 | 0 | 10 | DAX1 conf=6.2*;SF1 mutant ctr=4.9*
NC(=O)C1CCN(C(=O)c2cc3c(s2)CCCC3)CC1 | 1 | 5.7* | 2 | -1 | 6 | DAX1 conf=4.9*;SF1 mutant ctr=2
Cc1ccc(S(=O)(=O)Nc2cccc(C(=O)NCC3(N4CCCCC4)CCCCC3)c2)cc1F | 1 | 6.2* | 0 | -1 | -1 | DAX1 conf=4.6*;SF1 mutant ctr=3.8*
COc1cc(C)ccc1OCc1cc(C(=O)NCc2ccncc2)no1 | 2 | 4.7* | 1 | 0 | 11* | DAX1 conf=5.3*;SF1 mutant ctr=3.0*
COc1ccc(Cn2ccc3ccc(-c4ccc5ccn(C(=O)C6CCCCC6)c5c4)cc32)cc1 | 0 | -1 | . | -1 | 3
COCCN1CCc2c(C)nc3c(-c4ccc(OC)c(OC)c4)cnn3c21 | -1 | 0 | 0 | -1 | -2
COc1ccc(C(=O)CN2CCN(CCN3C(=O)c4cccc5cccc(c45)C3=O)CC2)cc1 | -1 | 0 | -1 | -1 | 0
c1ccc2sc(-c3ccncc3)nc2c1 | 0 | 1 | 1 | -1 | 5
Cn1c(C(=O)N2CCN(Cc3ccc4c(c3)OCO4)CC2)cc2sccc21 | -3 | -1 | 1 | -2 | -3
O=C(CCNC(=O)c1ccc([N+](=O)[O-])cc1)Nc1ccc(F)cc1 | -3 | 0 | 0 | -1 | 0
